The campaign covered roughly 50,000 compounds. About 800 (1.6%) showed an effect of 50% or more. This is one part of a sample in which strong results are shown more often than they occur.
molecular target: Bcl-2-like protein 10 (Homo sapiens) (UniProt Q9HD36); experiment: Phenotype converters, Bcl-B/TR3 peptide binding displacement, primary biochemical FP (AID 1240); conditions: GST-Bcl-B / FITC-TR3 peptide fluorescence polarization; stronger effect = higher value; compound at 3.75 mg/L;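 note: 0% = Bcl-B with tracer peptide and DMSO and 100% = tracer peptide lacking Bcl-B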
Sequence (Q9HD36 whole entry, looked up): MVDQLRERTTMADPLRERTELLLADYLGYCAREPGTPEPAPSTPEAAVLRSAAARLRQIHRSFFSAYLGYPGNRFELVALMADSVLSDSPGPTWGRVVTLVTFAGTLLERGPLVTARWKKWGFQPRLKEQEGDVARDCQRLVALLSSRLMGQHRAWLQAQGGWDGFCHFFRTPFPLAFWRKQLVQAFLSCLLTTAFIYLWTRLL

Row | Compound | displacement [%]
1 | COc1ccc(NC(=O)C2=C(C)NC(=O)NC2c2cccc(OC)c2)cc1 (stereo unspecified) | -15.9
2 | COc1ccc(N2C(=O)NC(=O)/C(=C\c3ccc(C)cc3)C2=O)cc1 | -6
3 | CCOc1ccc(NC2=C(Cl)C(=O)N(c3ccc(Br)cc3)C2=O)cc1 | -4.8
4 | Cc1ccc(-n2nc3cc(C)c(NC(=O)c4ccco4)cc3n2)cc1 | 107
5 | COc1ccc(/C=C2\SC(N3CCCC3)=NC2=O)c(OC)c1 | -18.5
6 | O=C1C(C=NCc2ccc(Cl)c(Cl)c2)=C(O)c2ccccc21 | 2.5
7 | CC1(C)Cc2ccccc2C(/C(=N\O)C(=O)c2ccccc2)=N1 | 13.1
8 | CN1C(=O)C(=Cc2ccc(-c3cccc(Cl)c3Cl)o2)C(=O)N(C)C1=O | 4.6
9 | O=C(Nc1ccc2oc(-c3ccncc3)nc2c1)c1ccncc1 | 28.9
10 | CCN1C(=O)/C(=C\c2ccc(OCc3cccc4ccccc34)cc2)SC1=S | 106
11 | Cc1cccc(N2C(=O)/C(=C/c3cc(C)n(C)c3C)C(=O)NC2=S)c1C | 111
12 | O=C(Nc1cccc(C(F)(F)F)c1)c1cccc(N2C(=O)c3ccccc3C2=O)c1 | -5.6
13 | CC(=O)Nc1ccc2oc(-c3ccc4nc(NC(C)=O)sc4c3)nc2c1 | -4.1
14 | CSc1nnc2c(n1)OC(c1ccc(OCc3ccccc3)cc1)Nc1ccccc1-2 (stereo unspecified) | 7.4
15 | O=C1OC(c2ccc(F)cc2)=N/C1=C\c1ccc2c(c1)OCO2 | 15.9
16 | O=c1c(-c2cccs2)[n+]([O-])c2ccccc2n1O | 69.4
17 | C(=C(\c1ccccc1)c1nc2ccccc2[nH]1)/c1ccco1 | 2.2
18 | NC(=O)Cn1cc(/C=C2\C(=O)NC(=O)N(Cc3ccccc3)C2=O)c2ccccc21 | 17
19 | O=C1NC(=O)N(c2ccc(Br)cc2)C(=O)/C1=C/c1ccc(-c2cccc([N+](=O)[O-])c2)o1 | 138
20 | Cc1ccc(/C(O)=C/c2nc3ccccc3oc2=O)o1 | 116
21 | COc1ccc(NC(=O)/C(=C\c2ccccc2OC)NC(=O)c2ccccc2OC)cc1 | 3
22 | COc1ccc(/C=C/C(=O)NC(C)Cc2ccccc2)cc1OC (stereo unspecified) | -5.6
23 | COc1ccc(-n2c(O)c(C=Nc3ccc(Cl)cc3)c(=O)[nH]c2=O)cc1 | 14.3

Row | Compound | displacement [%]
24 | O=C(N/N=C/c1ccc(Cl)c(Cl)c1)C1CC(=O)N(c2ccccc2)C1 (stereo unspecified) | -9.3
25 | O=C(CN(c1ccc(Br)cc1)S(=O)(=O)c1ccccc1)NC1CC2CCC1C2 (stereo unspecified) | -0.2
26 | O=C(CN1C(=O)/C(=C/c2ccc(Br)cc2)SC1=S)Nc1ncc(Cc2cccc([N+](=O)[O-])c2)s1 | 17.9
27 | COC(=O)c1sccc1NC(=O)/C=C/c1ccc([N+](=O)[O-])cc1 | 5.4
28 | O=C1C2C3C=CC(O3)C2C(=O)N1c1ccccc1I (stereo unspecified) | 17.8
29 | Cn1c(CNc2ccccc2O)nc2ccccc21 | 0.7
30 | COc1ccc(Cl)cc1C(=O)Nc1nc(-c2ccc(Cl)cc2Cl)cs1 | 9.7
31 | Cc1cc(-n2c(C)cc(C=O)c2C)ccc1I | -15.5
32 | COC(=O)C1=C(C)N(c2ccccc2)/C(=C\c2ccc(OCC(=O)Nc3ccccc3OC)cc2)C1=O | 55.5
33 | N#C/C(=C\c1ccc(Sc2ccccc2)o1)c1ccccc1 | -14.9
34 | CSc1nc2sc3c(c2c(=O)n1Cc1ccccc1)CCN(C)C3 | -6.8
35 | Cc1ccc(-c2ccc(C=C3C(=O)NC(=O)NC3=O)o2)c([N+](=O)[O-])c1 | 1.3
36 | Cc1cc(/C=C2/SC(=O)NC2=O)c(C)n1-c1cccnc1 | 0.8
37 | COc1ccc(C2=NC(=Cc3ccc(Br)cc3)C(=O)O2)cc1 | 22.5
38 | COc1ccc(C=C2C(=O)c3ccccc3C2=O)c(OC)c1 | 181
39 | COc1ccc(/C=C2\C(=O)NC(=O)N(c3ccc(F)cc3)C2=O)cc1OC | -27.7
40 | CN(C)CCCNC(=O)/C=C/c1ccc(C(C)(C)C)cc1 | 6.4
41 | O=C1S/C(=C/c2ccc(Cl)c(Cl)c2)C(=O)N1c1ccccc1 | 17.9
42 | C=CCOc1ccc(/C=c2/sc3n(c2=O)C(c2ccc(OC)c(OC)c2)C(C(=O)OC)=C(C)N=3)cc1 (stereo unspecified) | 106
43 | O=C(c1ccccc1)N1CCN(Cc2cccc(Oc3ccccc3)c2)CC1 | -8.8
44 | Cc1ccc2nc(-c3ccc(NC(=O)c4ccc5c(c4)OCCO5)cc3)sc2c1 | 73.2
45 | COc1ccc2c(c1OC)C(=O)OC2Nc1ccccc1Br (stereo unspecified) | -5.8
46 | CC1=C(C(=O)Nc2cc(Cl)ccc2C)C(c2ccccc2Br)NC(=S)N1 (stereo unspecified) | -8.3

Row | Compound | displacement [%]
47 | CC(=O)N1C(=O)/C(=C\C(=O)c2ccc([N+](=O)[O-])cc2)c2ccccc21 | 0.8
48 | COc1cccc(NS(=O)(=O)c2ccc(OC)c(Br)c2)c1 | -4.6
49 | Cc1sc2ncn(/N=C/C=C3\N(C)c4ccccc4C3(C)C)c(=O)c2c1C | 75.7
50 | CC(=O)NCCc1c(C)n(Cc2ccccc2)c2ccccc12 | 20.2
51 | O=C1OC(/C=C/c2ccccc2)=NC/1=C/c1ccccc1 | 13.6
52 | O=C(/C=C/c1ccc(S(=O)(=O)Nc2ccccc2)cc1)C1C(=O)c2ccccc2C1=O | 31.1
53 | CC(=O)Nc1cccc(NC(=O)c2cccc(I)c2)c1 | -1.5
54 | CCOc1ccc(/C=C2\C(=O)NC(C)=C2C(=O)OC)cc1 | 10.8
55 | Cc1ccc(-n2nc3cc(C)c(NC(=O)c4cccc(Cl)c4)cc3n2)cc1 | -4.2
56 | O=C1NC(=S)N/C1=C/c1ccc(-c2cccc(Br)c2)o1 | 15.5
57 | Cc1ccc2c(nc3s/c(=C\c4cccc(Cl)c4Cl)c(=O)n32)c1C | -9.5
58 | N#CC(C#N)=Cc1ccc(-c2cc(Cl)ccc2Cl)o1 | 93.5
59 | COc1ccc(N2C(=O)NC(=O)/C(=C/c3ccc(-c4ccc([N+](=O)[O-])cc4)o3)C2=O)cc1 | 46.2
60 | CCN(CC)c1ccc(NC(=O)c2ccc3ccccc3n2)cc1 | 1.3
61 | CN1C(=O)NC(=O)/C(=C/c2ccc(-c3ccc(F)cc3)o2)C1=O | 123
62 | COc1ccc(C(=O)NNC(=O)c2cccc(C)c2O)cc1OC | -1.1
63 | O=C(c1cccc(F)c1)N1CCN(c2ccc([N+](=O)[O-])cc2)CC1 | 118
64 | COc1cc(C(=O)c2cc(Br)ccc2NC(=O)COc2ccccc2)cc(OC)c1OC | 57.3
65 | Cc1ccc(/C=C2\SC(=S)N(c3ccc(F)cc3)C2=O)o1 | 101
66 | CCOc1ccc(C(=O)N(C(=O)c2ccc(OCC)cc2)c2ncccc2C)cc1 | -0.9
67 | Cc1ccc(/C=C/C(=O)Nc2ccc([N+](=O)[O-])cc2)o1 | 11.8
68 | Cc1ccc(-c2noc(-c3cccc([N+](=O)[O-])c3C)n2)cc1 | 6.9
69 | Cn1c(CNc2ccc(O)cc2)nc2ccccc21 | 76.7

Row | Compound | displacement [%]
70 | COC(=O)c1cc(-c2ccc(OC)cc2)nc2ccc(Br)cc12 | -4.1
71 | CCC(=O)Oc1cc2oc(=O)c(CC)c(C)c2cc1CC | 10.1
72 | O=C1/C(=C/c2c3ccccc3nc3ccccc23)Sc2ccccc21 | -0.5
73 | O=C(Nc1ccc(Cl)c(Cl)c1)c1ccc([N+](=O)[O-])o1 | -8
74 | Nc1c(C(=O)c2ccc(Br)cc2)sc2nc(C(F)(F)F)c(C(=O)c3cccs3)cc12 | 51.1
75 | Cc1cccc(C(=O)Oc2ccc(/C=C3/N=C(c4ccccc4)OC3=O)cc2)c1 | 0.5
76 | Cc1ccc2c(Cl)c(C(=O)NCC3CCCO3)sc2c1 (stereo unspecified) | -20.5
77 | CCOC(=O)C1=NNC2C(=O)N(c3ccc(C)c(C)c3)C(=O)C12 (stereo unspecified) | 4.5
78 | Cc1ccc(NC2C=CS(=O)(=O)C2)cc1C (stereo unspecified) | 6.7
79 | COc1ccc(CN2CCN(C(=O)c3ccc(F)cc3)CC2)cc1Br | 8.4
80 | O=C1NC(=Nc2cccc(O)c2)S/C1=C\c1cccc(O)c1 | 1.9
81 | O=C(/C=C/c1ccco1)Nc1ccc(-c2nc3ncccc3o2)cc1 | -8.2
82 | O=c1oc2c(CN3CCOCC3)c(O)ccc2cc1-c1nc2ccccc2[nH]1 | 139
83 | O=C1/C(=C/c2ccc(Br)o2)SC(=S)N1c1cccc(C(F)(F)F)c1 | 21.6
84 | O=C1NC(=Nc2cccc(O)c2)S/C1=C\c1ccc(F)cc1 | 75.8
85 | CCOc1ccc2ccc(OCC)c(/C=C3/SC(=S)NC3=O)c2c1 | -0.8
86 | Cc1c(OCc2ccc(C(=O)O)cc2)ccc2c3c(c(=O)oc12)CCC3 | 8.3
87 | Cc1cc(C)cc(OCC(=O)N2CCN(c3ccc([N+](=O)[O-])cc3)CC2)c1 | -3.5
88 | Cc1ccc(OCc2nnc(NC(=O)Nc3cccc(Cl)c3)s2)cc1C | 14.2
89 | CCOc1ccc(-c2cc(C(=O)Nc3nnc(C)s3)c3ccccc3n2)cc1 | 6.3
90 | COC(=O)CCN1C(=O)/C(=C/c2ccc(OCc3ccc(Cl)cc3)c(OC)c2)SC1=S | 24.7
91 | Cc1cccc(NC(=O)CN(c2cccc(Cl)c2)S(C)(=O)=O)c1 | 3.9
92 | Cc1ccc(N2NC(=O)/C(=C/C=C/c3ccccc3)C2=O)cc1C | 8.4

Row | Compound | displacement [%]
93 | COc1ccc(-c2nc(NC(=O)c3ccccc3F)sc2-c2ccc([N+](=O)[O-])cc2)cc1 | 13.6
94 | Oc1ccccc1C=Nc1ccc2c(c1)ncn2CCn1cnc2cc(N=Cc3ccccc3O)ccc21 | 115
95 | C=CCNCCCCOc1ccc(Br)cc1 | 8.5
96 | CCOC(=O)C1=C(O)/C(=C/c2ccc(N(C)C)cc2)SC1=Nc1ccc(Cl)cc1 | 170
97 | COc1ccc(/C=N/Nc2ncc(Br)cn2)cc1 | -11.3
98 | Cc1ccc(-c2csc(N)c2C(=O)OC(C)C)cc1 | -1.9
99 | COc1ccc(C(=O)O/N=C(\N)c2ccccc2)cc1 | -9.3
100 | O=C1NC(=S)N(c2ccccc2)C(=O)/C1=C/c1ccc(-c2ccc([N+](=O)[O-])cc2)o1 | -1.5
101 | Cc1cc(C=C2C(=O)c3ccccc3C2=O)c(C)n1-c1cccnc1 | -15.5
102 | Cc1ccc2nc(-c3ccc(O)cc3)sc2c1 | 12.7
103 | COc1ccc(-c2cc(C(F)(F)F)n3nc(C(=O)O)c(Cl)c3n2)cc1 | 3.2
104 | Cc1ccc(-c2ccc(C(=O)Nc3cccnc3)o2)cc1Cl | 5.6
105 | Nc1c(C(=O)c2ccc(Cl)cc2)sc2nc(-c3ccccc3)ccc12 | -3.6
106 | Cc1cc(=O)c2c(C)nc(-c3ccccc3)nc2[nH]1 | 31.5
107 | CCOc1ccc(C2=C/C(=C/c3ccc(OC)cc3)C(=O)O2)cc1 | -0.6
108 | COc1cccc(C2C(C(=O)Nc3ccccc3)=C(C)N=c3s/c(=C\c4ccncc4)c(=O)n32)c1 (stereo unspecified) | 9.6
109 | O=C(c1cccc(I)c1)N1CCN(c2ccccn2)CC1 | 6.9
110 | NC(=O)c1ccc(NC(=O)CCN2C(=O)c3ccccc3C2=O)cc1 | 26.7
111 | COc1ccc([N+](=O)[O-])cc1-c1ccc(/C=C(/C#N)C(=O)Nc2cccc(Br)c2)o1 | 7.6
